Most compounds without a hit are left out; they make up all but 6% or so of the library.
D3 antag: D3 dopamine receptor (human) antagonism | P35462 | D3R cells, DiscoveRx beta-arrestin luminescence, antagonist mode; active compounds read low | max response, negative = inhibition, % | actives 2.5% (n = 360,000) | AID 652054; in the data active means max response below about -50%; inconclusive means no clear call, values can overlap the other calls
Target sequence (P35462 whole entry, looked up): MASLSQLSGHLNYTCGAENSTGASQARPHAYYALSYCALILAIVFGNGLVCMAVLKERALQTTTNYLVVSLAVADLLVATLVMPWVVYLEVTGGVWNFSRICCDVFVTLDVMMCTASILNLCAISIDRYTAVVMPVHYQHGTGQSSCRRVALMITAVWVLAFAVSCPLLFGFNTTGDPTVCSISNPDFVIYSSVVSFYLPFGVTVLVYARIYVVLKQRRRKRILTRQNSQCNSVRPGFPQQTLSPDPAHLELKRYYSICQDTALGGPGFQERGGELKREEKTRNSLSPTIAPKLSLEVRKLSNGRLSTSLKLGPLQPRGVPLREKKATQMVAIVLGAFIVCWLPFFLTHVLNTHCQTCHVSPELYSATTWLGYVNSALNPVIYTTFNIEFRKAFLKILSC
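Cells plated overnight at 1500 cells/well, then exposed to library compounds with dopamine controls for 90 minutes at 37 degrees C. DiscoveRx reagent added for 30–60 minutes at room temperature; luminescence read, quantitative HTS format.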
D3 ag: activates the human D3 dopamine receptor. max activation, %. D3R DiscoveRx beta-arrestin cells, luminescence, 90 min. P35462. actives 0.58% (n = 410,000); in the data active means max activation above about 30%
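Agonist-mode cell screen: cells plated at 1500/well and incubated overnight at 37 °C, then exposed to library compounds for 90 min at 37 °C. Detection reagent was added for 30–60 min at room temperature, and luminescence was read.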
D1 PAM: enhances dopamine response at the human D1 receptor | P21728 | HEK293 TREx D1 cells, calcium flux, dopamine EC20 potentiation | potentiation, % at 10 µM | actives 0.036% (n = 360,000); in the data active means potentiation above about 30%
D1 ag: agonists of human D1 dopamine receptor; actives 1% (n = 360,000); HEK293 T-REx D1 cells, calcium flux, agonist mode; activation, % at 2 µM; AID 504660; in the data active means activation above about 30%
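Inducible HEK293 T-REx D1 cells, force-coupled to calcium signalling, were plated at 4000 cells/well with tetracycline and held overnight at 30 C. After no-wash calcium dye loading, compound-evoked calcium rise over 180 s flagged agonists.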
D1 antag: blocks dopamine activation of the human D1 receptor; P21728; HEK293 TREx D1 cells, calcium flux, dopamine EC80; active compounds read low; activity change, negative = inhibition, % at 10 µM; actives 3.2% (n = 360,000); in the data active means activity change below about -30%
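Compound effects on dopamine-evoked calcium signalling were measured in tetracycline-induced HEK293 Trex D1 cells. Dopamine at EC80 followed a 180 s compound pre-read, and fluorescence was tracked kinetically for 180 s more.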
A number is an active result; . = inactive; ? = inconclusive; / = not tested or not shown.

SMILES | D3 antag | D3 ag | D1 PAM | D1 ag | D1 antag
O=C(C1=C[C@@H](c2ccc(Br)cc2)C[C@@H](OCc2ccc(CO)cc2)O1)N1CCN(Cc2ccc3c(c2)OCO3)CC1 | -63 | . | . | . | .
CCc1nc2c(OCC(=O)N3CCOCC3)cccn2c1N(C)C(=O)COc1ccccc1 | -52.7 | . | / | / | /
Cc1cccc(C)c1-n1nnnc1C(c1ccnc2ccccc12)N1CCCC1 (centres undefined) | -56 | . | / | / | /
Cc1onc(-c2ccccc2)c1C(=O)Nc1nc(-c2cc(F)ccc2F)cs1 | . | . | . | . | .
COCc1cc(C)nc2c1C(=O)NC(c1ccc(Br)cc1)N2Cc1ccccc1 (centres undefined) | / | . | . | . | .
CCOC(=O)c1c(CSC(=N)N)n(-c2ccc(Br)cc2)c2cc(Br)c(OC(C)=O)cc12 | . | . | . | 40 | .
CCC(CC)NC(=O)COC(=O)c1ccc(NS(=O)(=O)c2ccc3c(c2)OCCO3)cc1 | . | . | . | . | .
CC(Oc1ccc2ccc(=O)oc2c1)C(=O)NC(Cc1c[nH]c2ccc(O)cc12)C(=O)O (centres undefined) | . | . | . | . | -87.4
COc1ccc(N2C(N)=C(C#N)C(c3ccsc3)C3=C2CCCC3=O)c(OC)c1 (centres undefined) | . | . | . | . | .
COc1ccc(OC)c(N(C)S(=O)(=O)c2ccc3c(c2)NC(=O)CC(=O)N3)c1 | / | . | . | . | .
CCC1=NN(C(=O)Cc2ccc([N+](=O)[O-])cc2)C(O)(c2ccncc2)C1 (centres undefined) | . | . | . | . | .
O=C(Nc1c(Cl)cccc1Cl)c1cccc2c1C(=O)N(C1CCCCC1)C2 | / | . | . | . | .
Nn1c(Cc2cccc3ccccc23)n[nH]c1=S | . | . | . | . | .
CCOc1cc(-c2nc(-c3ccc(-c4ccccc4)nc3OCC)no2)cc(OCC)c1OCC | / | . | . | . | .
CCn1nc([N+](=O)[O-])c(C(C#N)c2nc3cc(C(F)(F)F)ccc3s2)c(Cl)c1=O (centres undefined) | . | . | . | . | -38
COC(=O)c1sc(-c2ccc(Cl)cc2)cc1NC(=O)CSCC(=O)O | . | . | . | . | .
Cc1ccccc1NC(=O)COC(=O)c1ccc(S(C)(=O)=O)c([N+](=O)[O-])c1 | -98.1 | . | . | . | .
Cc1c(Cl)cccc1N1C(=O)CC(N(O)c2ccccc2)C1=O (centres undefined) | . | . | . | . | .
O=C(Nc1ccc(F)c(Cl)c1)Nc1csc2ccccc12 | . | . | . | . | -33.3
Clc1ccc2c(NCCNC3CCCCC3)ccnc2c1 | -98 | . | / | / | /
CCn1c(CSc2nc(C)cc(C)n2)nnc1SCC(=O)Nc1nc(-c2ccccc2)cs1 | . | . | . | 37 | .
O=C(Nc1nc2c(F)cc(F)cc2s1)c1ccc2c(c1)OCCO2 | / | . | . | . | .
CCc1ccc(NCc2cc3cc4c(cc3n(CC(=O)Nc3cccc(OC)c3)c2=O)OCO4)cc1 | / | . | . | 56.3 | .
c1ccc(-c2nnc(-c3ccccc3)nn2)cc1 | . | . | . | . | .
CC1CCN(CC2CCN(C(=O)Nc3ccc(Br)cc3F)CC2)CC1 | / | . | . | . | .
SMILES | D3 antag | D3 ag | D1 PAM | D1 ag | D1 antag
CCc1ccccc1N1CC(c2nc3ccccc3n2CCCCOc2ccccc2OC)CC1=O (centres undefined) | / | . | . | 60.1 | .
CCCOC(=O)/C(=C\c1ccc([N+](=O)[O-])o1)NC(=O)c1ccccc1 | . | . | . | . | .
COc1ccc(CC(=O)NCc2ccccc2)cc1 | . | . | . | . | .
CCCCC(OC(=O)CNC(=O)c1ccccc1)C(=O)Nc1cc(C(F)(F)F)ccc1Cl (centres undefined) | / | / | . | . | .
COc1ccc(-c2oc3c(c2C(=O)OCCO)C(OCCCO)CCC3)cc1 (centres undefined) | . | . | / | / | /
O=C1/C(=C/c2ccccc2)SC(=S)N1C1CCS(=O)(=O)C1 (centres undefined) | . | . | . | . | -46.4
Nc1nc(SCC(=O)Nc2cccc(C(F)(F)F)c2)n[nH]1 | / | . | . | . | .
Cc1cc2c(s1)c1cnn(Cc3c(F)c(F)c(C)c(F)c3F)c(=O)c1n2C | / | / | . | . | .
CCOc1ccc(NC(=O)c2nn(C)c3c2COc2ccccc2-3)cc1 | / | 55.2 | . | . | .
COc1cc2c(cc1NC(=O)c1ccccc1C)n(C)c(=O)n2C | / | . | . | . | .
COC(=O)c1c(-c2cccs2)csc1NC(=O)c1ccc(OC)c(OC)c1 | / | . | . | . | .
CCCCCCCCOC(=O)c1c(CSC(=N)N)n(C)c2cc(Br)c(OC(C)=O)cc12 | . | . | . | . | .
CC(Sc1nnc(-c2ccco2)n1C)C(=O)N1C(C)CCCC1C (centres undefined) | . | . | . | . | -41
Cc1ccc(SCCC(=O)Nc2ccc(Br)c(C)c2)cc1 | . | . | . | . | -33.4
O=C(N/N=C/C1=C(N2CCOCC2)C(=C\c2ccccc2)/CC1)Nc1ccccc1 | . | . | . | . | .
COC(=O)c1c(-c2ccc(SC)cc2)sc2ccc(OC)cc12 | . | 37.8 | / | / | /
Oc1ccccc1C1=NOC(O)(C(F)F)C1 (centres undefined) | -66 | . | . | . | .
COc1ccccc1C(=O)Nc1c(C(=O)N2CCN(c3ccccc3F)CC2)oc2ccccc12 | / | . | . | . | .
COc1ccc(NC(=O)c2ccc(COc3ccccc3Br)o2)c(OC)c1 | . | . | / | / | /
CCCOc1ccc(N2C(=O)CC(N3CCC(O)(c4cccc(C(F)(F)F)c4)CC3)C2=O)cc1 (centres undefined) | . | . | . | . | -32.4
COc1ccc(-n2nnnc2C(C2CC2)N2CCN(C/C=C/c3ccccc3)CC2)cc1 (centres undefined) | -80.9 | . | / | / | /
COc1cc(OC)cc(C(=O)NC(=S)NNC(=O)[C@H]2C[C@@H]2c2ccccc2)c1 | . | . | . | 87.6 | .
Cn1nc(C(=O)NNC(=O)COc2ccccc2)c2ccccc2c1=O | ? | . | . | . | -35
CCN(CC)CCN(C(=O)c1ccco1)c1nc2c(C)cccc2s1 | / | . | . | . | .
CC(C)c1ccc(NC(=O)Nc2nc(C(N)C(C)C)cs2)cc1 (centres undefined) | -54 | 43 | / | / | /
CCOC(=O)/C(=C\c1ccc(OC)c(OC)c1)C(=O)c1cccnc1 | -50 | . | . | . | .
N#Cc1cc2nc(O)c(O)nc2cc1[N+](=O)[O-] | ? | . | . | . | .
Cc1cccc(N(CC(=O)NCCSc2nc3ccccc3s2)S(=O)(=O)c2ccccc2)c1 | / | / | . | . | .
Cc1cccc(NC(=O)/C=C/c2ccc([N+](=O)[O-])s2)c1 | ? | . | . | . | .

Screening results deposited in PubChem by National Center for Advancing Translational Sciences (NCATS).
